Assay outcomes from PubChem BioAssay.
JMJD2A Tudor: JMJD2A Tudor domain (human) inhibition. O75164. AlphaScreen JMJD2A-Tudor / H3K4me3 peptide binding. Potency, µM (series often up to 114 µM), actives largely listed as inhibitors. 4.4% of 390,000 active; further: nearly all actives have a fitted effect of over 50% in size
PLK1 PBD inh: inhibitors of human PLK1 polo-box domain binding. P53350. Plk1 PBD binding of FITC phosphopeptide, fluorescence polarization. 2.8% of 360,000 active. Potency, µM, usual class: inhibitors; further: series mostly up to about 57 µM; nearly all actives have a fitted effect of over 65% in size
Target sequence (P53350 whole entry, looked up, the tested form may be a part): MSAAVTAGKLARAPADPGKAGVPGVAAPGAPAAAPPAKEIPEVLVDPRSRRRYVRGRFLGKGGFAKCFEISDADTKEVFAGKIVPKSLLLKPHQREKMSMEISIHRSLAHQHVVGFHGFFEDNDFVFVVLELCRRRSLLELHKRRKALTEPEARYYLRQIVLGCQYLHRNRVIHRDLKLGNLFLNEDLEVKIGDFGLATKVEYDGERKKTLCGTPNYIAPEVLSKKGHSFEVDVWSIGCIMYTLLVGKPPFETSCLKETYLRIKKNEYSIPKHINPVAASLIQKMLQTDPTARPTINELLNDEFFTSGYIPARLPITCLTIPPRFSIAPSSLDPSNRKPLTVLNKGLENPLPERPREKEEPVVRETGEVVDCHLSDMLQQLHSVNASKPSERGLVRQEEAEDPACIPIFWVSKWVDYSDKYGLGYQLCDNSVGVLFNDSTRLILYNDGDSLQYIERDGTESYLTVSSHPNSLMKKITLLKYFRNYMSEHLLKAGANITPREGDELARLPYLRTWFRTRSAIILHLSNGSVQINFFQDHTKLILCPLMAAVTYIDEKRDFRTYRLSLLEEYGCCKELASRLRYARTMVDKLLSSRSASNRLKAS
HP1b binding inh: blocks HP1-beta chromodomain binding to methylated histone tails | 0.56% of 390,000 active | AlphaScreen HP1-beta / biotin-H3K9me3 peptide binding | Potency, µM (doses to about 114 µM), hits mostly inhibitors; further: nearly all actives have a fitted effect of over 70% in size
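AlphaScreen: HP1-beta (50 nM) preformed 30 min with biotin-H3(1-18)K9me3 peptide (50 nM) in PBS pH 7.4, 0.01% Tween-20. Compound added for 30 min at RT, then streptavidin donor/nickel chelate acceptor beads (10 ug/mL) for 30 min.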
G9a block: inhibitors of human histone lysine methyltransferase G9a; Q96KQ7; G9a H3K9 monomethylation, AlphaScreen, 2 h; Potency, µM (top dose mostly 102 µM), most hits filed as inhibitors; 8.8% of 350,000 active; further: nearly all actives have a fitted effect of over 75% in size
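Signal arises when biotinylated H3K9 peptide, once monomethylated, bridges streptavidin donor and antibody-captured acceptor beads. Enzyme at 20 nM was preincubated 15 min with test compounds; peptide 500 nM and SAM 20 uM then reacted for 2 h.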
PI5P4K alpha inh: PI5P4K alpha (human) kinase inhibition; P48426; PI5P4Kalpha enzyme, ADP-Glo luminescence, 60 min; hits give low values; max response, %; 1.2% of 330,000 active; active means max response of -50% or lower; inconclusive means between -30% and -50%; inactive means -30% or higher; further: value at the top dose of about 77 µM
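Reactions run in 0.038 M HEPES pH 7.4, 0.28 mM EGTA, 0.1% CHAPS and 5% DMSO, with PI5P4Kalpha, substrate, compound and 5 microM ATP final, one hour at room temperature. Readout is ADP-Glo luminescence.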
BAZ2B inh: BAZ2B (human) inhibition | Q9UIF8 | AlphaScreen BAZ2B-H3K14Ac peptide displacement | Potency, µM (titrated, usually from 114 µM), actives largely listed as inhibitors | 4.4% of 360,000 active; further: nearly all actives have a fitted effect of over 60% in size
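Complex of BAZ2B and biotin-H3K14Ac (50 nM apiece) forms over 30 min at RT, then faces library compounds up to 110 uM for another 30 min; AlphaScreen beads added, 20 min dark incubation, luminescence read.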
Each line names hits and unclear results; the compound was inactive in the other large screens; ! = not active in a repeat. Shown are actives, neighbours in structure and some others; about 12% of the full set was active somewhere. Unless noted, the call rests on the fitted dose curve; in most records, active means well fitted curve in the direction sought with a large enough effect; inconclusive means small, poorly fitted or top-dose-only effect, or another doubt; inactive means no such curve, though single readings can be large; an effect the other way counts as inactive or inconclusive.

COc1cc(/C=C2/SC(=S)NC2=O)ccc1OS(=O)(=O)c1ccc(C)cc1	JMJD2A Tudor 56µM, PLK1 PBD inh 9.5µM, HP1b binding inh inconclusive, G9a block 20µM, PI5P4K alpha inh -85, BAZ2B inh 50µM
COc1ccc(/C=C2\SC(=S)N(CCCCCC(=O)Nc3cc(C)on3)C2=O)cc1OC	none
O=C(CCCc1ccccc1)c1ccc2c(c1)OCCO2	none (no result: PI5P4K alpha inh)
OC(c1ccccn1)(c1ccccn1)c1ccccn1	JMJD2A Tudor 56µM, BAZ2B inh 22µM
CC(=O)n1c2ccccc2c2nc3ccccc3nc21	none
Cc1ccc(NC(=O)COc2cccc(-n3cnnn3)c2)cc1S(=O)(=O)N1CCOCC1	none
CN(C)c1cccc(NC(=O)C2(C)CC2(Cl)Cl)c1 (configuration not stated)	none
COc1ccccc1/C=C1\SC(N2CCC(C)CC2)=NC1=O	none
CCN=c1scc(-c2cccs2)n1/N=C/c1cc(OC)ccc1O	JMJD2A Tudor 40µM, HP1b binding inh 14µM, G9a block inconclusive, BAZ2B inh 13µM
O=C(CSc1nc2c(c(=O)n1-c1ccc(Cl)cc1)SCC2)Nc1ccc2c(c1)OCCO2	G9a block 44.7µM
Cc1ccc(NC(=O)C(c2ccccc2)N2CCN(CC(=O)N3CCOCC3)CC2)cc1Cl (configuration not stated)	G9a block inconclusive
O=C(NCC1CC1)Nc1ccc(Cl)cc1	none
COc1ccc(S(=O)(=O)N2CCC(Oc3ccc(-n4cnnn4)cc3)CC2)cc1OC	none (no result: PLK1 PBD inh, PI5P4K alpha inh)
COc1cc(C(=O)Nc2nonc2-c2ccc(C)c(C)c2)cc(OC)c1OC	none (no result: PLK1 PBD inh, PI5P4K alpha inh)
COc1ccc(-c2nc3ccc(Br)cn3c2Cc2ccsc2)cc1OC	none (no result: JMJD2A Tudor, HP1b binding inh, G9a block, BAZ2B inh)
CC(=O)Nc1sc(NC(=O)c2ccccc2)nc1-c1cccs1	none (no result: PI5P4K alpha inh)
O=C(O)c1ccccc1C(=O)Nc1ccc(-n2ccc(C(F)(F)F)n2)cc1	G9a block 79µM
COc1ccc(S(=O)(=O)Nc2c(C(=O)O)[nH]c3ccc(OC)cc23)cc1	JMJD2A Tudor 20µM, PLK1 PBD inh inconclusive, G9a block 7.9µM, BAZ2B inh inconclusive
Cn1nnnc1Sc1ncnc2scc(-c3cccc(Cl)c3)c12	none (no result: PLK1 PBD inh, HP1b binding inh, G9a block, PI5P4K alpha inh, BAZ2B inh)
CCCCCCC(=O)N(O)C1CC(=O)N(Cc2ccccc2)C1=O (configuration not stated)	JMJD2A Tudor inconclusive, G9a block 2.5µM (no result: PI5P4K alpha inh)
COCc1nnc(NC(=O)C2CCN(C(=O)c3ccccc3)CC2)s1	none (no result: PLK1 PBD inh, G9a block, PI5P4K alpha inh, BAZ2B inh)
CC(C)NC(=O)CCCn1cc([N+](=O)[O-])cn1	G9a block 50.1µM
Cc1cc(C)c(NC(=O)c2cc3c(nc4sccn43)s2)c(C)c1	G9a block 50µM
C=CCNc1nc2ccccc2nc1NS(=O)(=O)c1cccs1	BAZ2B inh inconclusive
CCCNc1nc2c(c(=O)[nH]c(=O)n2C)n1Cc1ccc(F)cc1	none
CN(C(=O)CSc1nnc(Nc2ccccc2)s1)c1c(N)n(Cc2ccccc2)c(=O)[nH]c1=O	PLK1 PBD inh 21µM, G9a block inconclusive
COc1ccc(CCNC(=S)NC(=O)c2ccccc2)cc1C	G9a block 56µM, BAZ2B inh inconclusive
NC(=O)Cn1cc(/C=N\NS(=O)(=O)c2ccc(Cl)cc2)c2ccccc21	none
CCOC(=O)C1CCCN(C(=O)CCS(=O)(=O)c2cc3c(cc2Cl)NC(=O)CO3)C1 (configuration not stated)	none (no result: PLK1 PBD inh, PI5P4K alpha inh)
O=C(CSc1nnc(Nc2ccccc2F)s1)c1cc2ccccc2o1	HP1b binding inh inconclusive, G9a block 7.9µM, PI5P4K alpha inh inconclusive
OC1CCCN(CC(O)COC(c2ccc(F)cc2)c2ccc(F)cc2)C1 (configuration not stated)	JMJD2A Tudor 10µM, G9a block 45µM, BAZ2B inh 50µM
Clc1ccc(-c2nnc(C3CC3)o2)cc1	none
COCCC(=O)Nc1ccc2c(c1)CN(C(=O)c1ccc(CSC)o1)CC2	PLK1 PBD inh inconclusive, G9a block 50µM
COc1ccc(S(=O)(=O)Nc2c(C(=O)O)[nH]c3ccccc23)c(OC)c1	JMJD2A Tudor inconclusive, G9a block 40µM, BAZ2B inh inconclusive
COc1ccc(C(=O)C(=O)N2CCN(c3ccc(C)cc3)CC2)cc1OC	none (no result: JMJD2A Tudor, HP1b binding inh, G9a block, BAZ2B inh)
Cc1c(C(=O)N2CCCCC2)c(S(=O)(=O)NCc2ccccc2Cl)c(C)n1C	JMJD2A Tudor inconclusive, PLK1 PBD inh 26.7µM
Nc1c(/C=C2\C=Nc3ccccc32)c(=O)nc2sc(CC(=O)N3CCOCC3)nn12	PI5P4K alpha inh -52.8
Cc1ccc(NC(=O)CN2C(=O)N/C(=C/c3ccc(C)o3)C2=O)cc1	G9a block 35µM
CN(C)c1ccc(CNc2ccc3c(c2)ncn3C(C)(C)C)cc1	JMJD2A Tudor 14.1µM, HP1b binding inh 35.5µM, G9a block 22.4µM, BAZ2B inh 15.8µM
O=C1C=C(Nc2ccc(Cl)cc2Cl)CC(c2ccco2)C1 (configuration not stated)	G9a block 50.1µM
Cc1ccc(C(=O)Nc2sc3c(c2C#N)CCCCC3)cc1C	none (no result: PI5P4K alpha inh)
O=C(NCCN1CCC(n2c(=O)[nH]c3ccccc32)CC1)c1cc(F)cc(F)c1	none (no result: JMJD2A Tudor, HP1b binding inh, G9a block, BAZ2B inh)
O=[N+]([O-])c1ccc(NC(=S)N/C(=N/CS(=O)(=O)c2ccccc2)c2ccccc2)cc1	PLK1 PBD inh 19µM, G9a block 11µM, BAZ2B inh inconclusive
O=C(Nc1nnc(SCc2ccccn2)s1)C1CC(=O)N(c2ccccc2)C1 (configuration not stated)	G9a block inconclusive
O=c1c(-c2ccc(F)c(F)c2)nc2cncnc2n1Cc1ccccc1	none (no result: JMJD2A Tudor, PLK1 PBD inh, HP1b binding inh, PI5P4K alpha inh, BAZ2B inh)
COC(=O)CCNC(=O)Cc1ccc(S(=O)(=O)N2CCCCC2)s1	G9a block 50µM, PI5P4K alpha inh inconclusive
O=C(O)CCc1ccc(-c2ccccc2)n1-c1cccc(C(=O)O)c1	JMJD2A Tudor inconclusive, BAZ2B inh inconclusive
CCC1=NN2C(=N)/C(=C\c3ccc(OCCOc4ccccc4)c(OC)c3)C(=O)N=C2S1	none (no result: JMJD2A Tudor, PLK1 PBD inh, HP1b binding inh, PI5P4K alpha inh)
c1ccc(-c2nc3ccccn3c2NC2CCCC2)nc1	JMJD2A Tudor inconclusive, BAZ2B inh 50µM
COc1cccc(C(=O)NC(=S)Nc2ccccc2N2CCCC2)c1	JMJD2A Tudor inconclusive, PLK1 PBD inh inconclusive, HP1b binding inh 22µM, BAZ2B inh 28µM
Oc1ccc(N=Nc2ccccc2-c2nn[nH]n2)c(O)c1	JMJD2A Tudor inconclusive, PLK1 PBD inh inconclusive, G9a block 35µM, PI5P4K alpha inh -63, BAZ2B inh 50µM
Cc1cc(=O)oc2cc(OCC(O)Cn3ccnc3)ccc12 (configuration not stated)	G9a block inconclusive
COc1ccc(-n2c(Cc3cccn3C)nnc2SCC(=O)Nc2cccc(C)c2C)cc1	JMJD2A Tudor inconclusive, G9a block 44.7µM, BAZ2B inh inconclusive
